This is an account of results in PubChem BioAssay (NCI).

Molecules are shown by their SMILES. Compounds without any hit were thinned out: in the full panel of roughly 79,000, 15% have a hit. Unmarked numbers belong to inactive results. Activity calls are given as the source filed them. Rule as the data show it: active = growth inhibition above about 70%; inactive = the rest.

Assay [1] in a line: NCI Yeast Anticancer Drug Screen. Data for the rad50 strain (AID 155).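 Also: 0% = growth of vehicle-only cultures of the same strain.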 The conditions noted are these: S. cerevisiae rad50 strain growth inhibition; at 50.0 µM; stronger effect = higher value. Summed up:
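Compounds were tested on a yeast strain with an engineered DNA damage repair alteration; the reported value is growth inhibition normalised to vehicle treatment.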

Assay [2] in a line: NCI Yeast Anticancer Drug Screen. Data for the mec2-1 strain (AID 157). The conditions noted are these: S. cerevisiae mec2-1 strain, at 50.0 µM, stronger effect = higher value. Summed up: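 Yeast mec2-1 mutant treated with compound. Readout: growth inhibition vs vehicle controls.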
Assay [3] is described as follows: NCI Yeast Anticancer Drug Screen. Data for the sgs1 mgt1 strain (AID 161).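 Also: 0% = growth of cultures given vehicle only.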 The conditions noted are these: S. cerevisiae sgs1 mgt1 strain, at 50.0 µM, stronger effect = higher value. Summed up:
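Test agents were incubated with a DNA-repair-mutant yeast strain. Growth was then read and compared against vehicle-treated controls.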

Assay [4] can be described thus: NCI Yeast Anticancer Drug Screen. Data for the cln2 rad14 strain (AID 165).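 Also: 0% = growth equal to vehicle treated cultures.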 Conditions: S. cerevisiae cln2 rad14 strain, at 50.0 µM, stronger effect = higher value. Summed up: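 cln2 rad14 yeast strain; compound exposure; growth inhibition read vs vehicle controls.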
Assay [5] is described as follows: NCI Yeast Anticancer Drug Screen. Data for the bub3 strain (AID 167). Conditions: S. cerevisiae bub3 mutant strain, at 50.0 µM, stronger effect = higher value. Summed up: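 Growth of a checkpoint-deficient yeast mutant is measured after compound exposure. Values represent inhibition relative to vehicle.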
Assay [6] can be described thus: NCI Yeast Anticancer Drug Screen. Data for the mlh1 rad18 strain (AID 175). Conditions: S. cerevisiae mlh1 rad18 strain growth inhibition; at 50.0 µM; stronger effect = higher value. The method, boiled down: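 Yeast w/ defined DNA-repair lesions; compound exposure; growth vs vehicle controls → % inhibition.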

Consider `Cc1ccc2c(c1)C(C)(C)CCC2`, for which the growth inhibition in assay [1] is -2.1%; in assay [2] it was -18.4%; in assay [3], -18.4%; in assay [4] it was -59.6%; in assay [5], -9.1%; in assay [6], 4.95%.
In the case of `CC[N+](C)(CC)CCl`, the growth inhibition in assay [1] is -49.2%; in assay [2], -17.9%; in assay [3], -20.8%; in assay [4], -45.4%; in assay [5], 7.6%; in assay [6] it was -1.65%.
As to `N#CC(CCc1ccc([N+](=O)[O-])cc1)(CCc1ccc([N+](=O)[O-])cc1)C(N)=O`, the growth inhibition in assay [1] is 38.4%; in assay [2], 19.4%; in assay [3], 35.9%; in assay [4], -14.2%; in assay [5] it was 24.9%; in assay [6] it was 49.2%.
For `CC(C)CCCC(C)C1CCC2(C)C3=C(CCC12C)C1(C)CCC(=O)C(C)(C)C1CC3` (stereo not given), the growth inhibition in assay [1] was 73.1% (active); in assay [2], 57.2%; in assay [3] it was 83.5% (active); in assay [4], 44.5%; in assay [5], 14.6%; in assay [6] it was 34%.
Take `N#Cc1c(N)ncn1C1OC(CO)C(O)C1O` (stereo not given): the growth inhibition was -17.6% in assay [1]; -7.6% in assay [2]; -20.9% in assay [3]; -16.3% in assay [4]; 0.15% in assay [5]; -13.3% in assay [6].
For `CC(C)(C)C(Br)CC(N)=O` (stereo not given), the growth inhibition in assay [1] is 22.1%; in assay [2], 1.55%; in assay [3], 2%; in assay [4], 4.3%; in assay [5] it was -6.95%; in assay [6], -6.85%.
On to `CCOC(CNCCC(=O)OC)OCC`, for which the growth inhibition is -31.9% in assay [1]; -59.2% in assay [2]; -23.4% in assay [3]; -8% in assay [4]; -5.35% in assay [5]; -29.1% in assay [6].
In the case of `CCc1ccccc1NC(=O)N1CCOCC1`, the growth inhibition is -8.45% in assay [1]; -27.9% in assay [2]; -1.55% in assay [3]; 3.05% in assay [4]; -4.15% in assay [5]; -7.15% in assay [6].
Take `N#CCCOCCN1CCN(c2cccc(Cl)c2)CC1`: the growth inhibition in assay [1] is 9.85%; in assay [2], -7.8%; in assay [3], 12%; in assay [4] it was -2.6%; in assay [5] it was 51.6%; in assay [6] it was 23.1%.
Consider `Cc1cc(=O)[nH]cn1`, for which the growth inhibition in assay [1] is 0.25%; in assay [2], 6.2%; in assay [3] it was -7.2%; in assay [4] it was 7.45%; in assay [5] it was 19.8%; in assay [6], -4.9%.
Regarding `CN1CCCS/C1=C1/SC(=S)N(c2ccccc2)C1=O`, the growth inhibition is -16.8% in assay [1]; 13.8% in assay [2]; -5.85% in assay [3]; -5.75% in assay [4]; -28.1% in assay [5]; -17.4% in assay [6].
In the case of `NC(=O)C(c1ccccc1)c1ccnc2ccccc12` (stereo not given), the growth inhibition in assay [1] was 2.05%; in assay [2], 4.5%; in assay [3], 7.9%; in assay [4], 8.05%; in assay [5], 20.4%; in assay [6], -21.2%.
For `O=[N+]([O-])c1cccc(/C=N\NS(=O)(=O)c2ccc(Cl)cc2)c1O`, the growth inhibition in assay [1] was -11.7%; in assay [2] it was -13.3%; in assay [3], -11.8%; in assay [4], -2.3%; in assay [5], -38.4%; in assay [6] it was -5.9%.
Turning to `O=C(O)[C@@H]1CCC(=O)N1C(c1ccc2c(c1)OCO2)c1ccc2c(c1)OCO2`, the growth inhibition was -52.2% in assay [1]; -18.1% in assay [2]; -31.1% in assay [3]; 4.35% in assay [4]; -15.1% in assay [5]; -24.4% in assay [6].
For the compound `C[N+]1(C)CCCC(c2ccccc2)(c2ccccc2)C(O)C1` (stereo not given), the growth inhibition in assay [1] is 10.8%; in assay [2], 7.15%; in assay [3] it was 11.2%; in assay [4], 23.4%; in assay [5] it was -2.65%; in assay [6] it was 11.9%.
For `CN(C)Cc1cccc(C(F)(F)F)c1C(O)c1ccccc1` (stereo not given), the growth inhibition in assay [1] is 7.75%; in assay [2], -10.2%; in assay [3] it was -5.3%; in assay [4], 3.9%; in assay [5] it was 7.7%; in assay [6], -14.7%.
Take `CNc1ccc(Br)cc1[N+](=O)[O-]`: the growth inhibition is -22.2% in assay [1]; -22.7% in assay [2]; -12.9% in assay [3]; -0.2% in assay [4]; -26.7% in assay [5]; -15.4% in assay [6].
For `CC1=c2c(oc3cc(O)c(Nc4c(C)cc(O)cc4O)c(C)c23)=CC(=O)C1=Nc1c(C)cc(O)cc1O`, the growth inhibition was 17.9% in assay [1]; 7.8% in assay [2]; 0.45% in assay [3]; -2.3% in assay [4]; -35% in assay [5]; 18.4% in assay [6].
With `O=S1(=O)CCCCc2ccccc21`, the growth inhibition in assay [1] was 7.35%; in assay [2], -0.75%; in assay [3] it was 3.75%; in assay [4], -9.35%; in assay [5] it was 1.85%; in assay [6], -23.2%.
On to `CC1OC(OCC2COC(O)(Oc3c(-c4ccc(O)c(O)c4)oc4cc(O)cc(O)c4c3=O)C(O)C2O)C(O)C(O)C1O` (stereo not given), for which the growth inhibition in assay [1] is 20.1%; in assay [2], -29.4%; in assay [3] it was -15.8%; in assay [4] it was 0.6%; in assay [5] it was 8.05%; in assay [6], 13.9%.
